Inconclusive results are not listed. Activity calls are given as the source filed them. The calls were made as follows, unless noted: active = hit-call score of the fitted dose curve at least 0.9, where 1 is the maximum; inactive = score below 0.9.

Experiment [1] in a line: ATG_TAL_CIS: Attagene CIS-FACTORIAL HepG2 Assay for human TAL Basal Promoter (AID 2282966).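 Also: background control endpoint measuring basal TAL promoter reporter mRNA not a specific factor.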 The note with it: HepG2 Attagene cis-factorial TAL promoter reporter; actives raise or lower the signal. In short, it runs like this: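 HepG2 cells were transiently transfected with promoter-driven multiplexed reporter units and dosed for 24 h. Reporter mRNA was measured by RT-PCR with capillary electrophoresis fluorescence; bidirectional fits used DMSO as baseline, serving as a background control.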

Experiment [2] in a line: ATG_TGFb_CIS: Attagene CIS-FACTORIAL HepG2 Assay for human Transforming Growth Factor (TGF) (AID 2282967). To be noted: HepG2 Attagene CIS TGFb reporter, mRNA transcription; actives raise or lower the signal. In short, it runs like this: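 HepG2 cells transiently transfected with cis-promoter-driven multiplexed reporter units; 24 h compound exposure. Reporter mRNA measured by RT-PCR, 6-FAM labeling, HpaI digestion and capillary electrophoresis; bidirectional fit versus DMSO baseline.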

Experiment [3] is described as follows: ATG_VDRE_CIS: Attagene CIS-FACTORIAL HepG2 Assay for human Vitamin D Receptor Element (VDRE) (AID 2282968). The note with it: HepG2 VDRE cis-reporter transcription, actives raise or lower the signal. In short, it runs like this:
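HepG2 cells transiently transfected with cis-element reporter units, dosed 24 h; reporter mRNA measured by RT-PCR, 6-FAM labeling, HpaI digestion and capillary electrophoresis. Activity fitted bidirectionally against DMSO baseline.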

Experiment [4] concerns the target Estrogen receptor (Homo sapiens) (UniProt P03372). In words: ATG_ERa_TRANS: Attagene TRANS-FACTORIAL HepG2 Assay for human Estrogen Receptor alpha (ERa) (AID 2282970; active = hit-call score of the fitted dose curve at least 0.9, where 1 is the maximum). To be noted: HepG2 Attagene TRANS ERa GAL4 reporter, mRNA. In short, it runs like this: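 HepG2 cells transiently transfected with multiplexed GAL4-UAS reporter units; ERa activity read via exogenous chimeric NR-Gal4 protein. After 24 hour compound exposure, reporter mRNA measured by RT-PCR with 6-FAM labelling and capillary electrophoresis; gain-of-signal fitted relative to DMSO.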

For experiment [5], the target named is Steroid hormone receptor ERR1 (Homo sapiens) (UniProt P11474). Nature of the experiment: ATG_ERRa_TRANS: Attagene TRANS-FACTORIAL HepG2 Assay for human Estrogen-Related Receptor alpha (ERRa) (AID 2282971; active = hit-call score of the fitted dose curve at least 0.9, where 1 is the maximum). The note with it: HepG2 Attagene TRANS reporter, ERRa transactivation. In short, it runs like this: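 HepG2 cells transiently transfected with multiplexed GAL4-UAS reporter units reading chimeric ERRa-Gal4 activity; 24 h compound exposure. Reporter mRNA measured by RT-PCR, 6-FAM labelling, HpaI digest and capillary electrophoresis; gain of signal fitted versus DMSO baseline.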

For experiment [6], the target named is X-box-binding protein 1 (Homo sapiens) (UniProt P17861). In words: ATG_Xbp1_CIS: Attagene CIS-FACTORIAL HepG2 Assay for human X-box Binding Protein 1 (XBP1) (AID 2282972). To be noted: HepG2 XBP1 cis-element reporter, Attagene multiplex; actives raise or lower the signal. In outline:
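HepG2 cells transiently transfected with cis-regulated multiple reporter transcription units; endogenous transcription factor activity measured 24 hours after chemical dosing. Reporter mRNA quantified by RT-PCR, 6-FAM primer extension, HpaI digestion and capillary electrophoresis; bidirectional fitting versus DMSO.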

Experiment [7] in a line: ATG_M_19_TRANS: Attagene TRANS-FACTORIAL HepG2 Assay for M19 Transcription Factor (Internal Marker) (AID 2282974; active = hit-call score of the fitted dose curve at least 0.9, where 1 is the maximum). To be noted: HepG2 Attagene TRANS-FACTORIAL M19 internal marker reporter. In outline: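 Transfected HepG2 (GAL4-UAS MRTUs), 24 h compound, TriZol RNA, DNase-treated RT, reporter PCR, FAM label, HpaI digest, CE fluorescence; gain vs DMSO.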
Experiment [8] addresses Glucocorticoid receptor (Homo sapiens) (UniProt P04150). Nature of the experiment: ATG_GR_TRANS: Attagene TRANS-FACTORIAL HepG2 Assay for human Glucocorticoid Receptor (GR) (AID 2282978; active = hit-call score of the fitted dose curve at least 0.9, where 1 is the maximum;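 also: activators score as hits since higher reporter transcript over DMSO is fitted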). The note with it: HepG2 Attagene TRANS GR reporter, mRNA transcription. In short, it runs like this:
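After 24 h incubation with test chemical, transfected HepG2 cells were lysed for RNA; reporter cDNA was amplified, FAM-labelled, HpaI-digested and sized on a capillary analyser. Signal gain relative to DMSO was scored.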

Experiment [9] is described as follows: ATG_M_32_TRANS: Attagene TRANS-FACTORIAL HepG2 Assay for M32 Transcription Factor (Internal Marker) (AID 2282984; active = hit-call score of the fitted dose curve at least 0.9, where 1 is the maximum). To be noted: HepG2 Attagene TRANS M32 internal marker reporter. In short, it runs like this:
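HepG2 cells transiently transfected with multiple GAL4-UAS reporter transcription units, dosed for 24 hours; reporter mRNA quantified by RT-PCR, 6-FAM primer extension, HpaI digestion and capillary electrophoresis. Gain-of-signal fitted versus DMSO baseline; internal background-control marker.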

The target in experiment [10] is Transcriptional activator Myb (Homo sapiens) (UniProt P10242). Nature of the experiment: ATG_Myb_CIS: Attagene CIS-FACTORIAL HepG2 Assay for human Myeloblastosis (Myb) Proto-Oncogene Transcription Factor (AID 2282986). To be noted: HepG2 Attagene CIS-FACTORIAL Myb reporter transcription; actives raise or lower the signal. In outline:
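After 24 h of compound dosing, total RNA from transfected HepG2 cells is reverse-transcribed and the reporter sequences amplified, labeled and separated by capillary electrophoresis. Values come from bidirectional fitting against DMSO.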

Experiment [11] deals with Nuclear respiratory factor 1 (Homo sapiens) (UniProt Q16656). In words: ATG_NRF1_CIS: Attagene CIS-FACTORIAL HepG2 Assay for human Nuclear Respiratory Factor 1 (NRF1) Orphan Gene (AID 2282987). The note with it: HepG2 NRF1 cis-element reporter, Attagene multiplex; actives raise or lower the signal. In outline:
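Measured: fluorescent reporter-specific RT-PCR products from transfected HepG2 cells, separated by capillary electrophoresis. Exposure lasted 24 h. Analysis used bidirectional curve fitting with DMSO as negative control.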

Experiment [12] in a line: ATG_NFI_CIS: Attagene CIS-FACTORIAL HepG2 Assay for human Nuclear Factor I (NFI) (AID 2282989). The note with it: HepG2 cis-regulatory reporter, NFI response element transcription; actives raise or lower the signal. In short, it runs like this: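 HepG2 cells transiently transfected with cis-element-driven multiplexed reporter transcription units, dosed for 24 h. Reporter mRNA quantified by RT-PCR, fluorescent labelling, HpaI digestion and capillary electrophoresis; bidirectional fit versus DMSO baseline.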

Experiment [13] is described as follows: ATG_GAL4_TRANS: Attagene TRANS-FACTORIAL HepG2 Assay for GAL4 (Internal Marker) (AID 2282976; active = hit-call score of the fitted dose curve at least 0.9, where 1 is the maximum). The note with it: HepG2 Attagene TRANS GAL4 internal marker reporter. In short, it runs like this:
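HepG2 cells transiently transfected with multiplexed GAL4-UAS reporter constructs were dosed for 24 h. Reporter mRNA was measured by RT-PCR, 6-FAM primer extension, HpaI digestion and capillary electrophoresis, and gain of signal was fitted relative to DMSO.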

Experiment [14] addresses Oxysterols receptor LXR-alpha (Homo sapiens) (UniProt Q13133). In words: ATG_LXRa_TRANS: Attagene TRANS-FACTORIAL HepG2 Assay for human Liver X Receptor alpha (LXRa) (AID 2282980; active = hit-call score of the fitted dose curve at least 0.9, where 1 is the maximum). To be noted: HepG2 Attagene TRANS reporter, LXRa transactivation. In outline: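 HepG2 cells were transiently transfected with multiplexed reporter units driven by chimeric LXRa–GAL4 fusion proteins, then dosed for 24 h. Reporter mRNA was quantified by RT-PCR, fluorescent labelling and capillary electrophoresis; gain of signal fitted against DMSO baseline.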

Experiment [15] deals with Nuclear receptor subfamily 1 group I member 3 (Homo sapiens) (UniProt Q14994). Nature of the experiment: ATG_CAR_TRANS: Attagene TRANS-FACTORIAL HepG2 Assay for human Constitutive Androstane Receptor (CAR) (AID 2282969; active = hit-call score of the fitted dose curve at least 0.9, where 1 is the maximum;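 also: activators raise reporter mRNA above DMSO so AC50 marks induction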). The note with it: HepG2 Attagene TRANS-FACTORIAL CAR reporter. In short, it runs like this:
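HepG2 cells transiently transfected with multiplexed GAL4-UAS reporter units expressing chimeric NR-Gal4 proteins; compound exposure 24 h. Reporter mRNA measured by RT-PCR, 6-FAM labelling, HpaI digestion and capillary electrophoresis; gain-of-signal fitted against DMSO baseline.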

Experiment [16] can be described thus: ATG_M_06_TRANS: Attagene TRANS-FACTORIAL HepG2 Assay for M06 Transcription Factor (Internal Marker) (AID 2282983; active = hit-call score of the fitted dose curve at least 0.9, where 1 is the maximum;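 also: reporter transcript level by RT-PCR then capillary electrophoresis fluorescence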). The note with it: HepG2 Attagene TRANS M06 internal marker reporter. In outline: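 HepG2 cells transiently transfected with multiplexed GAL4-UAS reporter transcription units; after 24 h compound exposure, reporter mRNA measured by RT-PCR, FAM-labelled primer extension, HpaI digestion and capillary electrophoresis. Gain-of-signal fitted versus DMSO baseline; background control readout.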

Experiment [17] deals with Nuclear receptor subfamily 4 group A member 2 (Homo sapiens) (UniProt P43354). In words: ATG_NURR1_TRANS: Attagene TRANS-FACTORIAL HepG2 Assay for human Nuclear Receptor Related Protein 1 (NURR1) (AID 2282985; active = hit-call score of the fitted dose curve at least 0.9, where 1 is the maximum). To be noted: HepG2 Attagene TRANS reporter, mRNA readout. In short, it runs like this: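 HepG2 cells transiently transfected with GAL4-UAS reporter units and chimeric NR-Gal4 constructs; chemical exposure 24 h. Reporter mRNA quantified by RT-PCR, fluorescent labelling and capillary electrophoresis; gain of signal fitted relative to DMSO baseline.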
Chain of Nuclear receptor subfamily 4 group A member 2 (Homo sapiens) (P43354 whole entry, looked up, the tested form may be a part): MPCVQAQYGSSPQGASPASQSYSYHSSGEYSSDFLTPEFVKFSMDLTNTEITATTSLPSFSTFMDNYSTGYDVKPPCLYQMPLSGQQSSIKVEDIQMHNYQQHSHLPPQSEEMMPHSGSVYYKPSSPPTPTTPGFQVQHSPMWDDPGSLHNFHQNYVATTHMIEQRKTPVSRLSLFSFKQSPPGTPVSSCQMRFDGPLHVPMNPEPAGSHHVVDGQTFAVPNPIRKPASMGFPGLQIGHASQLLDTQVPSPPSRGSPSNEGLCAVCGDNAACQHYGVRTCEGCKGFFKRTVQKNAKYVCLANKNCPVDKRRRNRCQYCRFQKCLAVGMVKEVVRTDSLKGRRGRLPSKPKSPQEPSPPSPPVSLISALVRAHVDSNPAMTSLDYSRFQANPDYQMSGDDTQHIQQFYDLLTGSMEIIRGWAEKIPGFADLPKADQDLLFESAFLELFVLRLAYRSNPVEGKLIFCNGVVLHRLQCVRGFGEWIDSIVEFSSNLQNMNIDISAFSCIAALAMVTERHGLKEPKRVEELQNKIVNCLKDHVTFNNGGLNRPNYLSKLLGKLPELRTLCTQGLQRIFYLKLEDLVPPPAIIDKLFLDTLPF

Experiment [18] has as its target Hepatocyte nuclear factor 4-alpha (Homo sapiens) (UniProt P41235). Nature of the experiment: ATG_HNF4a_TRANS: Attagene TRANS-FACTORIAL HepG2 Assay for human Hepatocyte Nuclear Factor 4 alpha (HNF4a) (AID 2282982; active = hit-call score of the fitted dose curve at least 0.9, where 1 is the maximum). To be noted: HepG2 HNF4a transactivation reporter, mRNA readout. In short, it runs like this: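 HepG2 cells transiently transfected with multiplexed GAL4-UAS reporter units responsive to chimeric NR-GAL4 proteins; compound exposure 24 h. Reporter mRNA quantified by RT-PCR, 6-FAM labelling, HpaI digestion and capillary electrophoresis; gain of signal versus DMSO baseline.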

Experiment [19] has as its target Bile acid receptor (Homo sapiens) (UniProt Q96RI1). Nature of the experiment: ATG_FXR_TRANS: Attagene TRANS-FACTORIAL HepG2 Assay for Farnesoid X Receptor (FXR) (AID 2282979; active = hit-call score of the fitted dose curve at least 0.9, where 1 is the maximum;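 also: hits raise reporter mRNA above DMSO so AC50 marks FXR activation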). The note with it: HepG2 Attagene TRANS FXR-GAL4 reporter transcription. In short, it runs like this:
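HepG2 cells transiently transfected with reporter constructs in which a chimeric FXR-GAL4 protein drives a GAL4-UAS reporter; 24 h compound exposure. Reporter mRNA measured by RT-PCR, FAM labelling, HpaI digestion and capillary electrophoresis; gain-of-signal versus DMSO.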

Chain of Transcriptional activator Myb (Homo sapiens) (P10242 whole entry, looked up): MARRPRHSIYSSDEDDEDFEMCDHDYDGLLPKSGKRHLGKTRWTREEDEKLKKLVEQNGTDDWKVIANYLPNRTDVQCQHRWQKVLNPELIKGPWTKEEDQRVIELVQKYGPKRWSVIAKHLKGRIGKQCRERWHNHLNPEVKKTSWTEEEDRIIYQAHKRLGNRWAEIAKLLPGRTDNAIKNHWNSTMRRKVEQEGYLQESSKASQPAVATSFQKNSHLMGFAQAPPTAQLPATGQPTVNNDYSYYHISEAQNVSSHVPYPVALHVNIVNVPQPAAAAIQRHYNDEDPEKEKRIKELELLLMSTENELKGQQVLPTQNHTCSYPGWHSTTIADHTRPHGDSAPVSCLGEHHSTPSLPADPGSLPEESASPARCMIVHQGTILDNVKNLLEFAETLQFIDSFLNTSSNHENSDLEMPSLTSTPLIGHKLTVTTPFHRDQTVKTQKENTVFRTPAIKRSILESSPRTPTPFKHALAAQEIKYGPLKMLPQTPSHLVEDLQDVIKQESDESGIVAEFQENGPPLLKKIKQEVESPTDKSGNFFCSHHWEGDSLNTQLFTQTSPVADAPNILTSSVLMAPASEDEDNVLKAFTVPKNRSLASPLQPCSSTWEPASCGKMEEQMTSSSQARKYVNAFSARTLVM
Chain of Nuclear respiratory factor 1 (Homo sapiens) (Q16656 whole entry, looked up): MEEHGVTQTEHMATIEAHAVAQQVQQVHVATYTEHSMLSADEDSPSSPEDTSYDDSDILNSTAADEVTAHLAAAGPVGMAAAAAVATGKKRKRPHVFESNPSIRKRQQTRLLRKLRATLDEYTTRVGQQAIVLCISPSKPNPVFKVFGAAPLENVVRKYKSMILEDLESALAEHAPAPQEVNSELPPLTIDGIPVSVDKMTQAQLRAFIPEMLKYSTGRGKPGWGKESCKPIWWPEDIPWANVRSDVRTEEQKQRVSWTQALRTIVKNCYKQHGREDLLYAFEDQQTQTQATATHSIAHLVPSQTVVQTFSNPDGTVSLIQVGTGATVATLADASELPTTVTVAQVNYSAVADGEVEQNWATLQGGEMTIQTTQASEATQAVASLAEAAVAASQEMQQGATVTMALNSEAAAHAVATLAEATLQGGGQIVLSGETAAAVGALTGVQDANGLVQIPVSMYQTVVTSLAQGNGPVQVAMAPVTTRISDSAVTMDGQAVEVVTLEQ
Chain of X-box-binding protein 1 (Homo sapiens) (P17861 whole entry, looked up): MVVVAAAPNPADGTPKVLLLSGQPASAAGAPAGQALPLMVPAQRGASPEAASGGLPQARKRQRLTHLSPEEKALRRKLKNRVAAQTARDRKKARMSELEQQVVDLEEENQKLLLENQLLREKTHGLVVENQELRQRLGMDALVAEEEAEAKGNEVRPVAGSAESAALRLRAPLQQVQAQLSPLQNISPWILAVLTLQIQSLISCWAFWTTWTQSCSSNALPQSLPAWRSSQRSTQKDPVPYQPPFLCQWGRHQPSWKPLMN
Chain of Glucocorticoid receptor (Homo sapiens) (P04150 whole entry, looked up): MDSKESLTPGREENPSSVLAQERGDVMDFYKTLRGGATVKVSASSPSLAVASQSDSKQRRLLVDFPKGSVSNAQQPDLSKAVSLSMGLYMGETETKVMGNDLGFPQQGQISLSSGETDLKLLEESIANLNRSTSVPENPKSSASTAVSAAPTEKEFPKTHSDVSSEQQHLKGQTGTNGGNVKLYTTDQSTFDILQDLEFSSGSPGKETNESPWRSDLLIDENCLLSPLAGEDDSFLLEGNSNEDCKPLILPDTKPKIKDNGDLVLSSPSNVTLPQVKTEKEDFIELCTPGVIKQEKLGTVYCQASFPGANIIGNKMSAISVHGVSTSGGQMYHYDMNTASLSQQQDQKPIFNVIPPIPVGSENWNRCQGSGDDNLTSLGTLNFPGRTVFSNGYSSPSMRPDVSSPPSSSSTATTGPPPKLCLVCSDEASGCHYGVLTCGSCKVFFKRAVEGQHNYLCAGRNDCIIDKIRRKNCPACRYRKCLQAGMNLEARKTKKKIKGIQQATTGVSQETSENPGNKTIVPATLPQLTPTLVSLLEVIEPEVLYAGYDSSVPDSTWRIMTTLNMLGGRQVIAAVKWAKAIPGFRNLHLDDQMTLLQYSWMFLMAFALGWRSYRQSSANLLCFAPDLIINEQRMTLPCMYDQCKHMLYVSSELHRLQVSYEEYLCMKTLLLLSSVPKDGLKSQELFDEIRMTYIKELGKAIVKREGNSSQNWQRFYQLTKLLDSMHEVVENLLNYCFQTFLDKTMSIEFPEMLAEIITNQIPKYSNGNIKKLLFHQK
Chain of Hepatocyte nuclear factor 4-alpha (Homo sapiens) (P41235 whole entry, looked up, the tested form may be a part): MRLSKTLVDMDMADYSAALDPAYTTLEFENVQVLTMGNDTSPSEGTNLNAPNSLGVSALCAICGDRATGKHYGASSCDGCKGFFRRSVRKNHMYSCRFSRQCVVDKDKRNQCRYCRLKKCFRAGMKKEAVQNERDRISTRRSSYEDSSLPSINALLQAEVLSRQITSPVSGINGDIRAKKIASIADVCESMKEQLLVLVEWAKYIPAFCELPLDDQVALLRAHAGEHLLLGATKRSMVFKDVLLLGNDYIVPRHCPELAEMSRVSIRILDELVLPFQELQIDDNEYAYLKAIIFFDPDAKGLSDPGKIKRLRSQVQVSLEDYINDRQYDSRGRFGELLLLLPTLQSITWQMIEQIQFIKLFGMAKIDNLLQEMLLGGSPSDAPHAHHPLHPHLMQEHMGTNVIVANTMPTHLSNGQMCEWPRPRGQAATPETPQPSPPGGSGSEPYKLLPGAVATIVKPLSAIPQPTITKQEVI
Chain of Nuclear receptor subfamily 1 group I member 3 (Homo sapiens) (Q14994 whole entry, looked up, the tested form may be a part): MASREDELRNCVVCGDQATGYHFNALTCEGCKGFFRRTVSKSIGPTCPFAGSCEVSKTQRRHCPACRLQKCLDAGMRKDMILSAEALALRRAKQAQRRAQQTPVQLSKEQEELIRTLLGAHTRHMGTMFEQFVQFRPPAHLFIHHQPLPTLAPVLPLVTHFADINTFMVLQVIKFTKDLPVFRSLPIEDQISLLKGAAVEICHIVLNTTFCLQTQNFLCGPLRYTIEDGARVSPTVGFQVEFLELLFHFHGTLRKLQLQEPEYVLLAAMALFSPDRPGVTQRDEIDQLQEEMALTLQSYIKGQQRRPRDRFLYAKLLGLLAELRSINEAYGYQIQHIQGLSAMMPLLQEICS
Chain of Estrogen receptor (Homo sapiens) (P03372 whole entry, looked up, the tested form may be a part): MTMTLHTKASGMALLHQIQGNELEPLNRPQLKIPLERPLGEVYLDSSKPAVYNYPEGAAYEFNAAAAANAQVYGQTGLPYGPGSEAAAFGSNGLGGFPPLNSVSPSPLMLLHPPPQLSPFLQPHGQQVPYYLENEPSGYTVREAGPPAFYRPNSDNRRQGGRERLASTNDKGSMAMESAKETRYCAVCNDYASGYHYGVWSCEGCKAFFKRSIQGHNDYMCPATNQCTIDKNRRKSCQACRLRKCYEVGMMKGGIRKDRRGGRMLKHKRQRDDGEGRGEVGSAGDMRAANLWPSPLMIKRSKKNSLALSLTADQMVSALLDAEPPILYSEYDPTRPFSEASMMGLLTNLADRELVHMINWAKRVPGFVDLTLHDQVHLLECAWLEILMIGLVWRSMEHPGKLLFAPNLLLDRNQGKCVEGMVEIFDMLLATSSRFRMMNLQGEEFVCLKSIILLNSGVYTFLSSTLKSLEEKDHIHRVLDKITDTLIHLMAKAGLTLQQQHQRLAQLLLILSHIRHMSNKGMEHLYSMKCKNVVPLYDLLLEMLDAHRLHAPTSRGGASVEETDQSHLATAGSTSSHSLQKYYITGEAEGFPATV
Chain of Oxysterols receptor LXR-alpha (Homo sapiens) (Q13133 whole entry, looked up, the tested form may be a part): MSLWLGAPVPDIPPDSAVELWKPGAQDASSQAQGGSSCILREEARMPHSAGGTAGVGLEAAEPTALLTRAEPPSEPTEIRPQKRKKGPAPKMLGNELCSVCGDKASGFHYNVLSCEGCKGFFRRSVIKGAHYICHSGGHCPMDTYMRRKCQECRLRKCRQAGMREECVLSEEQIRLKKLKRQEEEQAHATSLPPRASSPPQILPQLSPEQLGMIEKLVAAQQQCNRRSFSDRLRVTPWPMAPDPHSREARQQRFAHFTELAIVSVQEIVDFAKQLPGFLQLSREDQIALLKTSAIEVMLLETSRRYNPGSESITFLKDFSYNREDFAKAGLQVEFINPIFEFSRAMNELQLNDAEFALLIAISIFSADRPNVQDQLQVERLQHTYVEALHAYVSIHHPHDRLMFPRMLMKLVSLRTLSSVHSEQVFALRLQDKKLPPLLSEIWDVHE

Turning to `c1ccc2cc3ccccc3cc2c1`, the call in experiment [1], in experiment [2], in experiment [3], in experiment [4], in experiment [5] and in experiment [6] was inactive. Further, the compound was classed as inactive in experiment [7], in [8], in experiment [9], in experiment [10], in experiment [11] and in experiment [12].
For the compound `Nc1ccn([C@@H]2O[C@H](CO)[C@@H](O)[C@@H]2O)c(=O)n1`, the result in experiment [1], in experiment [2], in experiment [3], in [6], in [7] and in experiment [13] was inactive. Further, the compound was called inactive in [14], in experiment [10], in experiment [11] and in experiment [12]. For the same compound, in experiment [4], the AC50 is 40 µM (active).
On to `O=c1[nH]cnc2c1ncn2[C@H]1CC[C@@H](CO)O1`, for which the compound was classed as inactive in [1], in experiment [2], in [15], in experiment [6], in experiment [7] and in experiment [8]. For the same compound, the result in [16], in experiment [17], in [10], in experiment [11] and in [12] was inactive.
For the compound `CCOC(N)=O`, the outcome in experiment [1], in experiment [2], in [6], in experiment [13], in [16] and in [9] was inactive. The compound was called inactive in experiment [10], in [11] and in experiment [12].
Regarding `CC(=O)c1ccccc1`, the outcome in [1], in experiment [2], in experiment [15], in experiment [6], in experiment [7] and in experiment [13] was inactive. For the same compound, the call in [18], in experiment [10], in [11] and in experiment [12] was inactive.
On to `O=C(O)c1ccc2c(c1)nc(C(=O)NC1CCN(C3CC3)CC1)n2Cc1cc(-c2ccc(Cl)s2)on1`, for which the compound was called inactive in experiment [1], in experiment [2], in experiment [6], in experiment [13], in [19] and in [18]. In addition, the call in [16], in experiment [17], in experiment [10], in experiment [11] and in experiment [12] was inactive.

A word on the AC50: it is the concentration at which the activity in the assay is half-maximal.

For the origin of these results see PubChem BioAssay (EPA / NIEHS).
